A number with no mark means an inactive call. Records with an inconclusive call do not appear. Active and inactive are the calls of the source. Unless noted, calls follow the shape of the dose curve; as a rule, active = well fitted curve in the direction sought with a large enough effect in the repeat runs; inconclusive = weak or mixed curves; inactive = no such curve, though single readings can be large; an effect the other way counts as inactive or inconclusive.

The source of these data is PubChem BioAssay (Tox21).

The nature of test [1]: qHTS assay to identify small molecule antagonists of the estrogen receptor alpha (ER-alpha) signaling pathway using the BG1 cell line in the presence of 0.1 nM 17-beta-estradiol - cell viability counter screen (AID 1259241). Also: nearly all actives have a fitted effect of over 40% in size. A digest of the protocol: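 Viability in VM7Luc4E2 cells after 22 hr compound exposure under 0.1 nM 17beta-estradiol stimulation, by CellTiter-Fluor.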
In general terms: qHTS replaces the single test concentration by a dilution series.

The target of test [2] is Estrogen receptor (Homo sapiens) (UniProt P03372). Kind of test: qHTS assay to identify small molecule antagonists of the estrogen receptor alpha (ER-alpha) signaling pathway using the BG1 cell line in the presence of 0.1 nM 17-beta-estradiol (AID 1259244). Also: nearly all actives have a fitted effect of over 50% in size. The method in brief:
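VM7Luc4E2; 4xERE-luciferase; 0.1 nM E2 final; 22 h co-incubation, 37C; ONE-Glo luminescence after 30 min at room temperature.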

Test [3] can be described thus: qHTS assay to identify small molecule HDAC inhibitors (AID 1259364). Also: potency is read from the fitted curve at half-maximal effect.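 Also: wild-type HCT-116 cells with endogenous class I/II HDAC activity; nearly all actives have a fitted effect of over 45% in size.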 A digest of the protocol: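 Relative class I and II HDAC activity is taken from the luminogenic signal in HCT-116 cells, with compound exposure 2 hr and reagent development 30 min at room temperature.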
Test [4] can be described thus: qHTS assay to identify small molecule HDAC inhibitors - cell viability counter screen (AID 1259365). Also: series mostly up to about 92 µM; nearly all actives have a fitted effect of over 50% in size. The method in brief:
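Cytotoxicity was gauged in wild-type HCT-116 cells after a brief 2hr treatment with DMSO-dissolved compounds at 37C and 5% CO2, using CellTiter-Glo luminescence developed for 30min at room temperature.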

Test [5] can be described thus: qHTS assay to identify small molecule agonists of the sonic hedgehog signaling (Shh) pathway - cell viability counter screen (AID 1259366). Also: nearly all actives have a fitted effect of over 50% in size. A digest of the protocol: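 Stable Gli1-Luc NIH/3T3 clone, 2,000 cells/well. Compound exposure 24hr at 37C. Read-out: CellTiter-Fluor fluorescence.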
The nature of test [6]: qHTS assay to identify small molecule antagonists of the sonic hedgehog signaling (Shh) pathway - cell viability counter screen (AID 1259367). Also: nearly all actives have a fitted effect of over 55% in size. The method in brief: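 Using CellTiter-Fluor, viability of Gli1-Luc reporter 3T3 cells is read by fluorescence in the wells used for the Shh luciferase assay. Treatment lasts 23 hr with conditioned medium, then reagent 1 hr at 37C.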

The nature of test [7]: qHTS assay to identify small molecule antagonists of the sonic hedgehog signaling (Shh) pathway (AID 1259369; calls by dose curve; also: nearly all actives have a fitted effect of over 45% in size). A digest of the protocol:
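Conditioned medium drives Shh signalling in 3T3Gli1-Luc cells; compounds in DMSO co-applied, 24hr at 37 C, then luciferase luminescence.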

For test [8], the target named is Estrogen receptor beta (Homo sapiens) (UniProt Q92731). Description: qHTS assay to identify small molecule antagonists of the estrogen receptor beta (ER-beta) signaling pathway (AID 1259378; active = well fitted inhibition curve with a large enough effect in the signal ratio in the repeat runs, not every such curve was filed as active; the % refers to the signal ratio). A digest of the protocol: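 Antagonist mode: compounds added to beta-lactamase reporter HEK293T ER-beta-UAS cells stimulated with E2 (1nM final), 16 hr at 37C. LiveBLAzer B/G FRET substrate, 2 hours room temperature, fluorescence read-out.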

Test [9] in a line: qHTS assay to identify small molecule agonists of the androgen receptor (AR) signaling pathway in the presence of an antagonist - cell viability counter screen (AID 1259379).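 Also: MDA-kb2 human breast cancer cells carrying an MMTV luciferase reporter; series mostly up to about 92 µM; nearly all actives have a fitted effect of over 25% in size.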 A digest of the protocol:
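A CellTiter-Fluor read-out measured viability of MDA-kb2 reporter cells (MMTV promoter with AR and GR response elements). Treatment: nilutamide 3.0uM final with compounds at 15 concentrations, 16 hr, 37C, 0% CO2.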

Test [10] can be described thus: qHTS assay to identify small molecule agonists of the estrogen receptor beta (ER-beta) signaling pathway - cell viability counter screen (AID 1259380). Also: nearly all actives have a fitted effect of over 30% in size. Also: potency is read from the fitted curve at half-maximal effect. A digest of the protocol: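 Cells used were ER-beta-UAS-bla HEK293T in medium with 2% charcoal-stripped FBS. They were treated for 16 hr at 37C. Viability came from CellTiter-Glo luminescence.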
Test [11] can be described thus: qHTS assay to identify small molecule antagonists of the estrogen receptor beta (ER-beta) signaling pathway - cell viability counter screen (AID 1259382). Also: series mostly up to about 92 µM; nearly all actives have a fitted effect of over 55% in size. The method in brief: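 Agonist-stimulated (1nM E2) ER-beta-UAS-bla HEK293T cells are incubated with library compounds for 16 hr at 37C. Cell viability is then assessed in the reporter-assay wells by adding CellTiter-Glo and reading luminescence after 30 min.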

Test [12] addresses Estrogen receptor (Homo sapiens) (UniProt P03372). Kind of test: qHTS assay to identify small molecule agonists of the estrogen receptor alpha (ER-alpha) signaling pathway in the presence of an antagonist (AID 1259383; calls by dose curve; also: top concentration of the series differs between compounds; nearly all actives have a fitted effect of over 15% in size). The method in brief:
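Using VM7Luc4E2 cells seeded 24hr before treatment, antagonist ICI-182,780 (10.0nM final) was added, followed by compounds at 15 concentrations. Plates incubated 22hr; ONE-Glo luminescence quantified reporter activity.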

The nature of test [13]: qHTS assay to identify small molecule agonists or antagonists of the thyroid stimulating hormone receptor (TSHR) signaling pathway - wild type cell line counter screen (AID 1259384; calls by dose curve). A digest of the protocol:
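Counter screen in untransfected Hek293: compounds (15-point titration, triplicate) plus phosphodiesterase inhibitor Ro20-1724 added after 18 h plating; 30 min RT. Intracellular cAMP via competitive d2/cryptate immunoassay, 1 h incubation.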

Test [14] concerns the target Thyrotropin receptor (Homo sapiens) (UniProt P16473). Kind of test: qHTS assay to identify small molecule antagonists of the thyroid stimulating hormone receptor (TSHR) signaling pathway (AID 1259385; calls by dose curve; also: nearly all actives have a fitted effect of over 20% in size; also: potency is read from the fitted curve at half-maximal effect). A digest of the protocol:
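Antagonist mode: compound-treated TSHR-expressing HEK293 cells were stimulated with 1.5 ng/mL TSH (final) in presence of Ro20-1724 for 30 min at RT. HTRF cAMP detection after 1 h; each compound tested at 15 concentrations, triplicate.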

Test [15] can be described thus: qHTS assay to identify small molecule agonists of the sonic hedgehog signaling (Shh) pathway (AID 1259368; calls by dose curve;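 also: NIH/3T3-derived 3T3Gli1-Luc cells carrying a stable Gli1-driven firefly luciferase reporter; series mostly up to about 92 µM; nearly all actives have a fitted effect of over 15% in size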). The method in brief: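 Mouse fibroblast (NIH/3T3) reporter cells with stably integrated Gli1-Luc were treated 24 hr with compound; firefly luciferase luminescence served as the read-out.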
Test [16] addresses Estrogen receptor beta (Homo sapiens) (UniProt Q92731). Kind of test: qHTS assay to identify small molecule agonists of the estrogen receptor beta (ER-beta) signaling pathway (AID 1259377; active = well fitted activation curve with a large enough effect in the signal ratio in the repeat runs, not every such curve was filed as active; the % refers to the signal ratio). A digest of the protocol: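 Measured by fluorescence intensity from a B/G FRET beta-lactamase substrate (2 h, room temperature) in ER-beta-UAS-bla HEK293T cells treated with DMSO-dissolved compounds for 16 hr at 37C and 5% CO2.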

The nature of test [17]: qHTS assay to identify small molecule antagonists of the androgen receptor (AR) signaling pathway using the MDA cell line in the presence of 0.5 nM R1881 - cell viability counter screen (AID 1259242). Also: nearly all actives have a fitted effect of over 45% in size. The method in brief: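 R1881 at 0.5 nM final stimulated MDA-kb2 cells during 16 hr compound treatment at 37C. Cytotoxicity read: CellTiter-Fluor fluorescence after 30 min.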

Test [18] concerns the target Androgen receptor (Homo sapiens) (UniProt P10275). Description: qHTS assay to identify small molecule antagonists of the androgen receptor (AR) signaling pathway using the MDA cell line in the presence of 0.5 nM R1881 (AID 1259243). Also: nearly all actives have a fitted effect of over 50% in size. The method in brief:
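We exposed MDA-kb2 cells to compounds under 0.5 nM R1881 stimulation for 16 hr at 37C and quantified MMTV-driven luciferase by luminescence.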

The target is the same in test [19]. Description: qHTS assay to identify small molecule agonists of the androgen receptor (AR) signaling pathway in the presence of an antagonist (AID 1259381; calls by dose curve; also: nearly all actives have a fitted effect of over 15% in size; also: potency is read from the fitted curve at half-maximal effect). A digest of the protocol: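 Using human MDA-kb2 cells with an MMTV promoter–luciferase construct (AR and GR response elements), agonist activity is scored under 3.0uM nilutamide (final) co-treatment; 16hr incubation, 37C, luminescence readout via ONE-Glo.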

Test [20] is described as follows: qHTS assay to identify small molecule phospholipidosis (PLD) inducers (AID 1259344; active = well fitted curve in the direction sought with a large enough effect; an effect the other way counts as inactive or inconclusive). A digest of the protocol: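 Fluorescent phospholipid staining (LipidTOX Red) measured by automated microscopy in fixed HepG2 cells after 24 h treatment; nuclei counterstained with Hoechst 33342; amiodarone as reference inducer.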

Chain of Androgen receptor (Homo sapiens) (P10275 whole entry, looked up): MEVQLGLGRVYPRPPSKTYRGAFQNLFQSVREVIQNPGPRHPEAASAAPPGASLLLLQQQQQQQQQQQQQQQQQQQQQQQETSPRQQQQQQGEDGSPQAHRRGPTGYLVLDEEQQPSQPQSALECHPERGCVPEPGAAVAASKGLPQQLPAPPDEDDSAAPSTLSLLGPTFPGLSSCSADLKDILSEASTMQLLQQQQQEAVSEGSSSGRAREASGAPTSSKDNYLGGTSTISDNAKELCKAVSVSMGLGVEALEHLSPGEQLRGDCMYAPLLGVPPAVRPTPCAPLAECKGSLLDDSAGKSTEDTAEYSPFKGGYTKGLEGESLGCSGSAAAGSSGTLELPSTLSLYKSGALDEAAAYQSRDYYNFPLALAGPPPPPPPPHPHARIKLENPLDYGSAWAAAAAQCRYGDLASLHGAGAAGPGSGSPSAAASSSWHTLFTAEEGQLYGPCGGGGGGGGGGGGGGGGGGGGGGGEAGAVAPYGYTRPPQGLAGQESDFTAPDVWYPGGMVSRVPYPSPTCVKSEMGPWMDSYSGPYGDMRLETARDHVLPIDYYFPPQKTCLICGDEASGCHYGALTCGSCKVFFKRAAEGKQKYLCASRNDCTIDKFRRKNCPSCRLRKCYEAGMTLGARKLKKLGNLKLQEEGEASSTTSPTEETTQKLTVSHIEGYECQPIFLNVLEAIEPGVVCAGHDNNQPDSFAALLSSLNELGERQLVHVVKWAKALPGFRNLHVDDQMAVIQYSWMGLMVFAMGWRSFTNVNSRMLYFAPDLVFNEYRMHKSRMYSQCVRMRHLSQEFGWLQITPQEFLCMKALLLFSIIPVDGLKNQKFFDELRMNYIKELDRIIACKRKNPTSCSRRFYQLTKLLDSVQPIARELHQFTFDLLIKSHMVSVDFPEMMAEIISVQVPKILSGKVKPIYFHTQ
Chain of Thyrotropin receptor (Homo sapiens) (P16473 whole entry, looked up): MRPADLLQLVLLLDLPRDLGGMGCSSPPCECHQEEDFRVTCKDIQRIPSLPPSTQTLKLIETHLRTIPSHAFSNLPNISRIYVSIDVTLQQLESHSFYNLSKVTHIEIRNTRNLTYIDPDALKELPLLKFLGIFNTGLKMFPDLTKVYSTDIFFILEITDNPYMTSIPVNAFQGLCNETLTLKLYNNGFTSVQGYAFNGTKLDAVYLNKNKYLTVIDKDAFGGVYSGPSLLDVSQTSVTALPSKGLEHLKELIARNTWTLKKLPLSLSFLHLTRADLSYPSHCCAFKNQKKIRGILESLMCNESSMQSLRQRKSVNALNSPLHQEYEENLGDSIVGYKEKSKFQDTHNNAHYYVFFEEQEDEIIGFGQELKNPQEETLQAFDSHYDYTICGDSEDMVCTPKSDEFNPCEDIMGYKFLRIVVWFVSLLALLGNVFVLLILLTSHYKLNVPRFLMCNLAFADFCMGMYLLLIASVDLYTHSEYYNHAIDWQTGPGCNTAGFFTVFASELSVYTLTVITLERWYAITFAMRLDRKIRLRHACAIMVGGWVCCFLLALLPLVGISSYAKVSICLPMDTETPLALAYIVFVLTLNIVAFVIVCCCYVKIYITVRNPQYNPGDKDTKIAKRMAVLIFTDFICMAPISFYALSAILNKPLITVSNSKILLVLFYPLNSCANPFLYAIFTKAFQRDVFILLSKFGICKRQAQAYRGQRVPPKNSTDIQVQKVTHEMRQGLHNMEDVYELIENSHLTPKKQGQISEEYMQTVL
Chain of Estrogen receptor beta (Homo sapiens) (Q92731 whole entry, looked up): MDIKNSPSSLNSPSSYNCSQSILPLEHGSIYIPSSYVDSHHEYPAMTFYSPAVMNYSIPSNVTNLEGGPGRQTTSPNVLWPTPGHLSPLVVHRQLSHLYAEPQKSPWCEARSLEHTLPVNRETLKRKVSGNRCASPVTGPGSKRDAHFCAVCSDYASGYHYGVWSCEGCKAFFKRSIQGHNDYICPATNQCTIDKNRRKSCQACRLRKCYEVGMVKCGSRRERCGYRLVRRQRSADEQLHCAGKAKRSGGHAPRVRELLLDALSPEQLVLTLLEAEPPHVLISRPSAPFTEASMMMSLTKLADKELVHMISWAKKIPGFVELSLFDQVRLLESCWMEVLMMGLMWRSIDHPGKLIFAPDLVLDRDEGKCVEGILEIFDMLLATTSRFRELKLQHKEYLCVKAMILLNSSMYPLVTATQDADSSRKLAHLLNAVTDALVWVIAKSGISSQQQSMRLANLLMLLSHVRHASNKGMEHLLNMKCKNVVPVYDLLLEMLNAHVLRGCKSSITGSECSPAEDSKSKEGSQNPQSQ
Chain of Estrogen receptor (Homo sapiens) (P03372 whole entry, looked up): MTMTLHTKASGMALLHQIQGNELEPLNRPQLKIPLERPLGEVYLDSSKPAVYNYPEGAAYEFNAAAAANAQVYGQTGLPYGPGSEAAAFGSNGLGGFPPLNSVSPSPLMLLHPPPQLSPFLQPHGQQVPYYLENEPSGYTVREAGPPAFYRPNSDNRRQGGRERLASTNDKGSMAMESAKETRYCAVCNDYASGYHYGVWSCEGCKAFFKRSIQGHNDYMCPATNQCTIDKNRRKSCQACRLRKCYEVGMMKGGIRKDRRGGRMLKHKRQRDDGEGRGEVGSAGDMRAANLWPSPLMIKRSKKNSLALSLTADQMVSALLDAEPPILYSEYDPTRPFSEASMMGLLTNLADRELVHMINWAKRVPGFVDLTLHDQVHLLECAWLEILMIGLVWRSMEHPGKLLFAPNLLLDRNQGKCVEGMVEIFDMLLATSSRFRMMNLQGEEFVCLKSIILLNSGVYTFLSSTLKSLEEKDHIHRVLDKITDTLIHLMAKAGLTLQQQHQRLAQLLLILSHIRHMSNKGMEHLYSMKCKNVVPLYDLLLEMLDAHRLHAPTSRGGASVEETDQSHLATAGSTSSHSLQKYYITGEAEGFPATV

Take `OCCC1CCCCN1` (stereo not given): the Potency entry in [1], in test [2], in test [3], in test [5], in test [6] and in test [7] was “inactive” in each case. Further, the Potency entry in test [8], in test [9], in test [10], in test [11], in [12] and in test [13] was “inactive” each time. Further, the Potency result in [14] was “inactive”. Further, the call in test [4] was inactive.

Take `CC(=O)OCCc1ccccc1`: the Potency entry in test [1], in test [2], in [3], in [5], in test [6] and in test [7] was “inactive” in each case. For the same compound, the Potency entry in test [9], in test [10], in [11] and in [14] was “inactive” in each case. In [15], the outcome was inactive.

`CCOC(=O)[C@H](CCc1ccccc1)N[C@H]1CCc2ccccc2N(CC(=O)O)C1=O`: the Potency entry in test [1], in [3], in [5], in test [7], in test [16] and in test [9] was “inactive” throughout. Moreover, in test [13], the Potency entry is “inactive”. In addition, the call in test [4] and in [15] was inactive. Also, the Potency in test [10] was 11.9 µM (active); in test [14] it was 29.8 µM (active).

As to `CCCCCCCC/C=C\CCCCCCCC(N)=O`, the Potency entry in test [17], in [18], in test [3], in test [5], in [6] and in test [7] was “inactive” in each case. The Potency result in [9], in test [19], in [11], in test [13] and in test [14] was “inactive” throughout. Moreover, the outcome in test [4] and in test [15] was inactive.

For `O=S1(=O)c2cccc3cccc(c23)N1CCCN1CCN(c2ccc(F)cc2)CC1`, the Potency entry in test [1], in [20], in [5], in test [6], in test [7] and in [16] was “inactive” throughout. Moreover, the Potency entry in test [9], in [11], in [12], in [13] and in [14] was “inactive” each time. The call in test [4] was inactive.

For the compound `CC(=O)SCc1ccco1`, the Potency entry in test [17], in test [18], in [2], in test [5], in [6] and in [7] was “inactive” throughout. Also, the Potency entry in [8], in test [9], in [10], in test [19], in test [12] and in [13] was “inactive” throughout. Moreover, in test [14], the Potency result is “inactive”. Also, in [15], the result was inactive.

For the compound `CC[C@]12CCCN3CCc4c(n(c5ccccc45)C(=O)C1)[C@@H]32`, the Potency entry in [17], in test [18], in test [20], in test [3], in test [16] and in test [8] was “inactive” each time. For the same compound, in [14], the Potency entry is “inactive”. In addition, the outcome in test [4] and in test [15] was inactive. Besides, the Potency in test [19] is 29.8 µM (active).

Take `CC(C(=O)O)c1ccc(C(=O)c2ccccc2)s1` (stereo not given): the Potency entry in [17], in test [18], in test [2], in [20], in test [5] and in test [6] was “inactive” in each case. The Potency result in test [7], in [9] and in test [10] was “inactive” in each case. In addition, in [3], the Potency is 6.68 µM (active). Also, in test [15], the compound was classed as inactive.

Consider `O=C(O)Cc1cc(I)c(Oc2ccc(O)c(I)c2)c(I)c1`, for which the Potency result in test [1], in test [20], in [3], in test [5], in test [6] and in test [7] was “inactive” in each case. The Potency result in [9], in [11] and in test [14] was “inactive” throughout. For the same compound, in [4], the compound was classed as inactive.

Regarding `CC(C)(C)c1cc(CO)cc(C(C)(C)C)c1O`, the Potency entry in [1], in [3], in [5], in test [16], in [9] and in [11] was “inactive” throughout. Also, the Potency result in test [12] and in [14] was “inactive” in each case. Further, the call in test [15] was inactive.
